# In PubChem BioAssay AID1861 (The Scripps Research Institute Molecular Screening Center, 2009):
# The whole screen tested about 290,000 compounds, of which about 3,100 (1.1%) were called active. Rule as the data show it: active = inhibition above about 16% (passing the limit was not always enough); inactive = the rest. Many of the other results were omitted from the sample, so actives are more common in it than they were.
# Target: Neuropeptides B/W receptor type 1 (Homo sapiens) (UniProt P48145)
# Experiment: blockers of human neuropeptide B/W receptor 1 – cell-based, fluorescence, single concentration, primary screen (AID 1861);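 also: cells stimulated with the agonist NPW; 0% = agonist with vehicle and 100% = vehicle without agonist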
# Conditions: GPR7-expressing cells, fluorescence antagonist assay; at 4.4 µM; hits give high values
# Chain of Neuropeptides B/W receptor type 1 (Homo sapiens) (P48145 whole entry, looked up): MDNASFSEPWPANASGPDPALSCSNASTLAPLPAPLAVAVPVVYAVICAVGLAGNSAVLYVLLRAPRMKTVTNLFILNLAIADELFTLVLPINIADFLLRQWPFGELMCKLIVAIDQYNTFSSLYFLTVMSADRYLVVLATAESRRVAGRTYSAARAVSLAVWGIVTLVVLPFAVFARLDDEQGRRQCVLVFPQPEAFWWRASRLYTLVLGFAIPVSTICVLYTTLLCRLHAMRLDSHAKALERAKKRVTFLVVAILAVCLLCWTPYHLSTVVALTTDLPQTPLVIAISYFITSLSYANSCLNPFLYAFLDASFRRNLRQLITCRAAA
row,SMILES,inhibition
1,CCOc1ncccc1C(=O)NCCc1ccc(OC)cc1,24.6% (active)
2,Cc1cc(Cl)ccc1OCCCC(=O)Nc1cccc(-n2cnnn2)c1,37.4% (active)
3,O=C(C[n+]1ccccc1)N/N=C/c1ccc(O)cc1,-1.15% (inactive)
4,CCOC(=O)CNC(=O)/C=C/c1c(Cl)cccc1Cl,10.2% (inactive)
5,CCCCNC(=O)CSc1nc2ccc(NC(=O)CSc3nnc(N)s3)cc2s1,-5.46% (inactive)
6,CCOCCCn1c(SCC(=O)Nc2cc(OC)ccc2OC)nc2ccccc2c1=O,-10.2% (inactive)
7,C=CCC1(CC=C)CCCN1C(=O)c1cc(COc2ccc(-n3cncn3)cc2)on1,29.1% (active)
8,COc1cc(OC)c(NC(=O)C2CCCN2C(=O)OCc2ccccc2)cc1Cl (configuration not stated),3.66% (inactive)
9,O=C(O)CN1CCN(C(c2ccccc2)c2ccccc2)CC1,-8.01% (inactive)
10,CCOc1ccc(NC(=O)C2CCN(C(=O)N3CCOc4ccccc43)CC2)cc1,5.19% (inactive)
11,CCCC(C)c1nnc(NC(=O)C2CC(=O)N(c3ccc(OCC)cc3)C2)s1 (configuration not stated),0.56% (inactive)
12,COc1cc(OC)cc(C(=O)Nc2ccc(S(=O)(=O)Nc3cc(C)on3)cc2)c1,-3.8% (inactive)
13,CC(C)(C)CC(C)(C)NCC(O)COCCOc1ccc(Br)cc1 (configuration not stated),36.9% (active)
14,CC(NC(=O)c1cc(=O)[nH]c2ccccc12)c1ccc(F)cc1F (configuration not stated),0.31% (inactive)
15,CCOC(=O)C1(CCOc2ccccc2)CCN(Cc2cc(OC)cc(OC)c2)CC1,15.4% (inactive)
16,C=CS(=O)c1sc(Cl)c(N2CCOCC2)c1[N+](=O)[O-] (configuration not stated),3.73% (inactive)
17,COc1cccc(OC)c1C(=O)NC(=S)Nc1ccc(N2CCOCC2)c(Cl)c1,-6.83% (inactive)
18,O=C(Nc1ccccc1)c1nnsc1S(=O)(=O)c1ccc(Cl)cc1,42.6% (active)
19,COc1cccc(/C=N/Nc2ccc(Cl)nn2)c1,-14.8% (inactive)
20,COc1cc(OC)cc(C(=O)N[C@H](C(=O)OCC(=O)NC(C)c2ccccc2)C(C)C)c1 (some centres not stated),34.5% (active)
21,Cc1ccc2[nH]c3c(c2c1)CN(C(=O)CN1CCN(c2ccccc2)CC1)CC3,3.49% (inactive)
22,O=C(Nc1ccncc1)c1ccc(Cl)c([N+](=O)[O-])c1,1.68% (inactive)
23,OC(CN1C2=NCCCN2c2ccccc21)c1ccc(Br)cc1 (configuration not stated),13.8% (inactive)

row,SMILES,inhibition
1,CCN(CC)Cc1c(C(=O)OC)nnn1-c1nonc1N,36.6% (active)
2,Cn1nccc1/C=N\NC(=O)c1ccc(Cl)cc1,-6.59% (inactive)
3,COc1ccc(C(CNCC(=O)Nc2ccccc2F)N(C)C)cc1 (configuration not stated),0.06% (inactive)
4,CN(Cc1c(F)cccc1Cl)S(=O)(=O)c1cccs1,-1.36% (inactive)
5,CCCCN(CCCC)CC(O)Cn1c2ccccc2c(=O)c2ccccc21 (configuration not stated),4.5% (inactive)
6,COC(=O)c1c(NC(=O)c2ccc(S(=O)(=O)N3CCOCC3)cc2)sc2c1CCN(C(C)C)C2,-0.58% (inactive)
7,O=C(NCCCN1CCCCC1)c1ccc2c(c1)NC(=O)C(N1CCOCC1)S2 (configuration not stated),-14.1% (inactive)
8,CCc1ccc(OCC(O)CN2CCN(CCO)CC2)cc1 (configuration not stated),-19.8% (inactive)
9,COc1ccc(C(=O)NC2CCN(C(=O)Nc3ccc(F)cc3)CC2)cc1,-10.4% (inactive)
10,CS(=O)(=O)N(CC(O)Cn1c2ccccc2c2ccccc21)c1cccc2ccccc12 (configuration not stated),29% (active)
11,O=C(/C=C/Sc1ncn[nH]1)c1ccc(Cl)cc1,4.91% (inactive)
12,COc1ccc2c(CC(=O)N3CCc4cc(OC)c(OC)cc4C3)coc2c1,20.9% (active)
13,CC(=O)Nc1ccc(OCC(O)CN2CCN(c3ccccc3Cl)CC2)cc1 (configuration not stated),13% (inactive)
14,O=C(NC(=S)NC1CCCCC1)c1ccc(Cl)cc1,-18.6% (inactive)
15,COc1cccc(CNCCc2c[nH]c3ccccc23)c1OCc1ccccc1F,39.6% (active)
16,COc1ccc(C2CC(=O)NC(=O)C2)cc1,23% (inactive)
17,Cc1cccc(Oc2c([N+](=O)[O-])c(=O)n(C)c3ccccc23)c1,-3.17% (inactive)
18,O=C(COc1ccc(S(=O)(=O)N2CCOCC2)cc1Cl)N1CCOCC1,-13.2% (inactive)
19,CC1C=CCC2C(=O)N(c3cccc(C(=O)N4CCCCCC4)c3)C(=O)C12 (configuration not stated),3.08% (inactive)
20,O=C(COC(=O)c1cccs1)Nc1ccccc1Cl,-12.8% (inactive)
21,O=C(Nc1nc(-c2ccncc2)cs1)C1COc2ccccc2O1 (configuration not stated),-9.64% (inactive)
22,COc1ccc(C(CCNCc2ccccc2F)c2ccc(F)cc2)cc1 (configuration not stated),27.6% (active)
23,O=S(=O)(Nc1ccccn1)c1ccc(Oc2ccccc2)cc1,-3.88% (inactive)

row,SMILES,inhibition
1,CCCCSCCCNC(=O)C1CCC(CNS(=O)(=O)c2ccc(NC(C)=O)cc2)CC1 (configuration not stated),3.79% (inactive)
2,Cn1cc([N+](=O)[O-])c(C(=O)Nc2cnn(Cc3ccc(F)cc3)c2)n1,-7.64% (inactive)
3,COc1ccc(-c2nnc3n2CCCCC3)cc1,1.65% (inactive)
4,O=C(CC(=O)Nc1ccc(Cl)c(Cl)c1)N/N=C/c1ccc(O)cc1,24.6% (active)
5,COc1ccc(NC(=O)c2cnc(NS(=O)(=O)c3ccccc3)nc2)cc1,-10.5% (inactive)
6,Cc1ccc(C(=O)NCCN2CCOCC2)cc1C,3.82% (inactive)
7,Cc1ccc(S(=O)(=O)NCc2ccc(C(=O)NC3CCC(C)CC3)cc2)cc1 (configuration not stated),-11.8% (inactive)
8,CCc1ccccc1N(CC(=O)NCCSCc1ccco1)S(C)(=O)=O,-3.47% (inactive)
9,O=C(Nc1ccc(Br)cc1F)C1CC(=O)N(C2CCCCC2)C1 (configuration not stated),-3.95% (inactive)
10,Cc1cc(OCc2ccc(C(=O)Nc3ccc(C(=O)O)cc3)o2)ccc1Cl,38% (active)
11,c1ccc(-c2cc(-c3nnc4sc(-c5ccccn5)nn34)[nH]n2)cc1,-17.3% (inactive)
12,CCC(=O)NC(Nc1nc2ccc(C)cc2s1)(C(=O)OC)C(F)(F)F (configuration not stated),-6.22% (inactive)
13,COc1ccc(F)cc1S(=O)(=O)N1CCCCC1,-5.33% (inactive)
14,O=C(NCCS(=O)(=O)c1ccc(Br)cc1)c1ccccc1Cl,1.64% (inactive)
15,O=C(O)c1ccc(NC(=O)c2ccc(COc3ccc(Cl)cc3)o2)cc1,15.6% (inactive)
16,CCc1ccc2nc(N(CCCN(C)C)C(=O)c3ccc4c(c3)OCCO4)sc2c1,22.4% (active)
17,CCCC(=O)Nc1nc2ccc(NC(=O)c3cccnc3)cc2s1,3.59% (inactive)
18,COC(=O)CCC(=O)N1CCCC(CO)(Cc2ccccc2)C1 (configuration not stated),-0.55% (inactive)
19,Cc1cccc(-c2nnc(SCC(=O)O)n2Cc2ccccc2)c1,-5.33% (inactive)
20,c1ccc2c(c1)CCc1snnc1-2,-15.5% (inactive)
21,CC(=O)Nc1ccc(CN2CCC(Oc3ccc(C(=O)N4CCCC4)cc3)CC2)cc1,-2.18% (inactive)
22,COc1ccccc1OCCOc1ccc(/C=C2\C(=N)N3N=C(C)SC3=NC2=O)cc1,21% (inactive)
23,COc1ccccc1Oc1ccc(S(=O)(=O)Nc2cccnc2)cc1,27.5% (active)

row,SMILES,inhibition
1,CCn1cc(C(=O)NCCC(=O)NCCO)c(=O)c2cc3c(cc21)OCO3,-13.5% (inactive)
2,CCc1ccc(N2CC(C(=O)N3CCCCCC3)CC2=O)cc1 (configuration not stated),-4.17% (inactive)
3,CCN(CC)Cc1c(C(=O)N/N=C/c2cccc(OCc3ccc(F)cc3)c2)nnn1-c1nonc1N,6.35% (inactive)
4,CN1CCN(c2ccc(S(=O)(=O)N3CCCCC3)cc2NC(=O)Cc2ccccc2F)CC1,1.52% (inactive)
5,CN(c1ccccc1)S(=O)(=O)c1ccc(NC(=O)COc2ccccc2)cc1,1.02% (inactive)
6,COc1ccc(CCNC(=O)C(=O)NCC2OCCN2S(=O)(=O)c2cccs2)cc1OC (configuration not stated),-18.7% (inactive)
7,Cc1ccc2nc(Nc3ccccc3)cc(C)c2c1,-2.1% (inactive)
8,Cc1ccccc1Nc1nnc(SCC(=O)c2cc3ccccc3o2)s1,28% (active)
9,COc1cc(OC)c(OC)cc1/C=N/Nc1ncnc2c1[nH]c1ccc(C)cc12,-19.8% (inactive)
10,O=C(O)c1ccc(S(=O)(=O)N2CCOCC2)o1,1.56% (inactive)
11,CCN1/C(=C\c2ccc3ccccc3[n+]2CC)Sc2cc(C)ccc21,34.1% (active)
12,CCC(=O)c1ccc(N2CCN(C(=O)c3cc([N+](=O)[O-])ccc3F)CC2)c(F)c1,8.34% (inactive)
13,CC(=O)N1CCN(c2ccccc2NC(=S)NC(=O)c2cc3ccccc3o2)CC1,-12.1% (inactive)
14,COc1ccc(NC(=O)C2CCC(CNS(=O)(=O)c3csc(C(N)=O)c3)CC2)cc1OC (configuration not stated),24.1% (active)
15,CC1(C)C(C=C(Cl)Cl)C1C(=O)NC(O)C(=O)c1ccccc1 (configuration not stated),-5.98% (inactive)
16,CS(=O)(=O)c1ccc(-c2nnn(CC(=O)Nc3ccc4c(c3)OCCO4)n2)cc1,11.6% (inactive)
17,Cn1c2ccc(F)cc2c2nnc(NN)nc21,-11.3% (inactive)
18,CCN1C(=NCc2ccc(OC)cc2)N[C@@H](CCc2ccccc2)[C@H](C(=O)NCc2ccc(OC)cc2)[C@H]1C,14% (inactive)
19,O=C(CC1C(=O)NCCN1CC(c1ccccc1)c1ccccc1)NCC1CCOCC1 (configuration not stated),-12.4% (inactive)
20,CC1CN(C(=O)c2cc(COc3c(F)cccc3F)on2)CCN1C (configuration not stated),5.39% (inactive)
21,CCOCCCN1C(=O)C2C(C(=O)Nc3ccc(OCC)cc3)C3C=CC2(O3)C1C(=O)NC1CCCCC1 (configuration not stated),-12.8% (inactive)
22,O=C(NC(Nc1nc2ccc([N+](=O)[O-])cc2s1)(C(F)(F)F)C(F)(F)F)c1ccccc1,27.1% (active)
23,Cc1ccc(OCC(=O)NC(C)c2ccccc2)c([N+](=O)[O-])n1 (configuration not stated),-17% (inactive)
